Compound activity as filed in PubChem.
Cy5 interf NS3h – counter-screen for HCV NS3 helicase inhibitors: fluorescence interference; Cy5-dT15 DNA with NS3h; actives lie on both sides; signal over control mean, under 1 quenches; fluorescence interference ratio at 100 µM; 16,000 compounds, 6% hits; AID 720488;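 active = compound fluorescence over control fluorescence at most 0.8, a quencher, or at least a set upper limit, an enhancer; inactive = ratio between 0.8 and the set upper limit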
NS3h inh CB – hepatitis C NS3 helicase inhibition, primary screen; inhibition, % at 100 µM; 16,000 compounds, 1.6% hits; NS3h Cy5-dT15 DNA binding, fluorescence polarization; AID 687043;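 active = inhibition above the average over every tested compound plus 3 SD, cut at about 40% in these data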
NS3h confirm – confirmation of hepatitis C virus NS3 helicase inhibitors | 240 compounds, 20% hits | shares compounds with NS3h inh CB | NS3h binding to Cy5-dT15 DNA, fluorescence polarization | inhibition, % at 100 µM | AID 720485;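 active = percent inhibition of 50% or more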
SSB FP counter – disrupts E. coli SSB binding to DNA in counter-screen; shares compounds with NS3h inh CB; E. coli SSB binding Cy5-dT15, fluorescence polarization; inhibition, % at 100 µM; 240 compounds, 40% hits;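 active = inhibition of at least 50%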;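 also: displacers lower Cy5 polarization so higher inhibition means more SSB displaced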
Target sequence (P0AGE0 whole entry, looked up): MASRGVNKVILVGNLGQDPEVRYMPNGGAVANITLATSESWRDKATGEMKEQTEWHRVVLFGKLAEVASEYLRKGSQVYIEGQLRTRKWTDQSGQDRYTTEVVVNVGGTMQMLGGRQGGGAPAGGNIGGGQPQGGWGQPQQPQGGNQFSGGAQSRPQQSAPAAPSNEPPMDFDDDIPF
Cy5 SSB fluor CB – counter-screen for HCV NS3 helicase inhibitors: fluorescence interference; shares compounds with NS3h inh CB; Cy5-dT15/E. coli SSB fluorescence interference; actives lie on both sides; fluorescence interference ratio at 100 µM; 240 compounds, 8% hits; AID 720487;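 active = fluorescence interference ratio at or above 1.2, signal boosting, or at or below 0.8, signal quenching; inactive = ratio between 0.8 and 1.2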
Cy5 interf conf – confirmation counter-screen for HCV NS3 helicase inhibitors: fluorescence interference | shares compounds with NS3h inh CB | Cy5-dT15 DNA/NS3h fluorescence interference counterscreen | fluorescence interference ratio at 100 µM, hits read low | 240 compounds, 44% hits;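 active = fluorescence interference ratio at or below 0.8 quencher or at or above a set limitenhancer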
A number is an active result; n = inactive. Hits are enriched below; roughly 6.9% of the tested compounds scored in any of these assays.

SMILES | Cy5 interf NS3h | NS3h inh CB | others
CCN(CC)CC(=O)Nc1ccc(Cl)cc1C(=O)c1ccccc1 | n | n
O=C1NC(=O)N(c2ccc(Br)cc2)C(=O)/C1=C/C=C/c1ccccc1 | n | n
CC(C)OC(NC(=O)c1ccco1)C(Cl)(Cl)Cl (centres undefined) | n | n
COc1ccccc1CN1CCN(Cc2cc(Br)ccc2O)CC1 | n | n
O=C1NC(=O)C(=Cc2ccccc2OCCOc2ccc([N+](=O)[O-])cc2)C(=O)N1 | n | n
CCn1cc(C=C2C(=O)NC(=O)NC2=O)c2ccccc21 | 0.728 | n
O=C1CC(=O)N(c2ccc(Cl)c(Cl)c2)C(=S)N1 | 0.62 | n
Cc1cccc(N2C(=O)NC(=O)/C(=C/c3ccc(-c4ccc(C(=O)O)c(Cl)c4)o3)C2=O)c1 | n | n
COc1ccc(CN2CCNCC2)c(OC)c1 | n | n
O=C(Nc1nc2ccccc2s1)C(Cl)(Cl)Cl | n | n
Nc1ccc(Oc2ccc(N)c(N)c2)cc1N | 0 | n
CCN1C(=O)C(=Cc2ccc(N(CC)CC)cc2)C(=O)N(CC)C1=S | 2 | 55 | NS3h confirm=n;SSB FP counter=n;Cy5 SSB fluor CB=n;Cy5 interf conf=1.4
CC(=O)NC1(c2ccccc2)CC(C)N(C)CC1C (centres undefined) | n | n
O=C1NC(=O)C(=Cc2ccc(-c3ccc(C(=O)O)cc3)o2)C(=O)N1 | n | 69.4 | NS3h confirm=n;SSB FP counter=n;Cy5 SSB fluor CB=n;Cy5 interf conf=0.796
CC(C)(C)C(=O)CC(O)(c1ccccc1)C(Cl)(Cl)Cl (centres undefined) | n | n
Cc1cc(/C=C2\C(=O)NC(=S)N(c3ccccc3F)C2=O)c(C)n1C | n | n
Cc1cc(/C=C2\C(=O)NC(=O)N(c3cccc(Br)c3)C2=O)c(C)n1C | n | n
CC(=O)c1ccc(OC(NC(=O)c2cccc(C)c2)C(Cl)(Cl)Cl)cc1 (centres undefined) | n | n
O=c1oc2ccccc2c2c1C(c1ccc(Br)cc1)c1c(c3ccccc3oc1=O)O2 | n | n
O=C1NC(=O)C(=Cc2ccc(-c3ccccc3C(=O)O)o2)C(=O)N1 | n | 68 | NS3h confirm=54;SSB FP counter=n;Cy5 SSB fluor CB=n;Cy5 interf conf=n
O=C1NC(=O)C(=Cc2ccccc2OCc2ccccc2Cl)C(=O)N1 | 0.58 | 56 | NS3h confirm=n;SSB FP counter=n;Cy5 SSB fluor CB=n;Cy5 interf conf=0.73
O=C1NC(=S)N(c2ccccc2F)C(=O)C1=Cc1ccco1 | 0.65 | 106 | NS3h confirm=113;SSB FP counter=123;Cy5 SSB fluor CB=0.77;Cy5 interf conf=n
Cc1ccc(-c2ccc(C=C3C(=O)NC(=S)NC3=O)o2)cc1[N+](=O)[O-] | n | 42
O=C1c2ccccc2-c2onc3c(Br)cc(N4CC4)c1c23 | 0.783 | n
Cc1ccc(S(=O)(=O)n2cc(C=C3C(=O)NC(=O)NC3=O)c3ccccc32)cc1 | 0.696 | n
SMILES | Cy5 interf NS3h | NS3h inh CB | others
COc1ccc(OC)c(CN2CCNCC2)c1 | n | n
O=S(=O)(c1ccccc1)N1CC1c1ccccc1 (centres undefined) | n | n
Cc1ccc(C)c(COc2cc(C)cc3oc(=O)c4c(c23)CCC4)c1 | n | n
O=[N+]([O-])c1ccc(NCCOc2cccc3ccccc23)c2ncccc12 | 0.75 | n
CN1CCN(c2ccc([N+](=O)[O-])c(NC3CC3)c2)CC1 | n | n
O=C1NC(=O)N(c2ccc(Br)cc2)C(=O)/C1=C/c1ccc(Oc2ccc([N+](=O)[O-])cn2)cc1 | n | n
O=C1NC(=S)NC(=O)C1=Cc1ccc(OCc2cccc(C(=O)O)c2)cc1 | n | 58.4 | NS3h confirm=n;SSB FP counter=89.1;Cy5 SSB fluor CB=n;Cy5 interf conf=n
Cc1ccc(-c2nc3ccccc3c(=O)n2-c2cccc(C)n2)cc1 | n | n
O=C(NC(O)C(Cl)(Cl)Cl)C1CC=CCC1 (centres undefined) | n | n
Cc1ccc(-c2nc3ccccc3c(=O)n2-c2nccs2)cc1 | n | n
COc1ccc(O)c(CN2CCN(Cc3ccc(Br)cc3)CC2)c1 | n | n
Cc1ccc(N2C(=O)NC(=O)/C(=C/c3ccc(-c4cccc(C(=O)O)c4)o3)C2=O)cc1 | n | 50 | NS3h confirm=89;SSB FP counter=70;Cy5 SSB fluor CB=n;Cy5 interf conf=n
Cc1[nH]c2cc(S(=O)(=O)O)c(Oc3ccccc3)cc2c1CCN | n | 46.0 | NS3h confirm=n;SSB FP counter=97.6;Cy5 SSB fluor CB=n;Cy5 interf conf=n
O=C(Cn1c[n+]([N-][N+](=O)[O-])cn1)Nc1ccc([N+](=O)[O-])cc1 | n | n
CC(C)C(=O)N1N=C(c2cccnc2)CC1(O)C(F)(F)F (centres undefined) | n | n
O=C1NC(=S)N(c2ccc(Br)cc2)C(=O)/C1=C/c1ccc(-c2ccccc2C(=O)O)o1 | n | n
O=C1NC(=O)N(c2ccc3c(c2)OCO3)C(=O)/C1=C/c1ccc(OCc2cccc(C(=O)O)c2)cc1 | n | 47.7 | NS3h confirm=n;SSB FP counter=57.5;Cy5 SSB fluor CB=n;Cy5 interf conf=0.751
O=C1NC(=O)C(=Cc2ccc(-c3cc([N+](=O)[O-])ccc3O)o2)C(=O)N1 | 1.7 | 185 | NS3h confirm=100;SSB FP counter=100;Cy5 SSB fluor CB=n;Cy5 interf conf=n
Cc1cc(-c2ccc(C=C3C(=O)NC(=S)NC3=O)o2)cc([N+](=O)[O-])c1C | n | n
COc1ccccc1CN1CCN(Cc2ccc(F)cc2)CC1 | n | n
O=C1NC(=S)NC(=O)C1=Cc1ccc(OCc2ccccc2)c(OCc2ccccc2)c1 | n | n
Cc1ccc(N2C(=O)NC(=O)/C(=C\c3ccc(-c4ccc(Cl)c(C(=O)O)c4)o3)C2=O)cc1 | n | 62.2 | NS3h confirm=75.3;SSB FP counter=62.4;Cy5 SSB fluor CB=n;Cy5 interf conf=n
O=Cc1cn(Cc2ccccc2F)c2ccccc12 | n | n
O=C(Nc1ccc(Br)cc1C(=O)c1ccccc1)c1ccc([N+](=O)[O-])cc1 | n | n
CC(C)Oc1ccc(Br)cc1C=C1C(=O)NC(=O)NC1=O | n | n
SMILES | Cy5 interf NS3h | NS3h inh CB | others
COC(=O)c1cccc(-c2ccc(C=C3C(=O)NC(=S)NC3=O)o2)c1 | 0.753 | n
COc1ccc(C=C2C(=O)NC(=O)NC2=O)c(OC)c1 | n | 61.3 | NS3h confirm=n;SSB FP counter=n;Cy5 SSB fluor CB=n;Cy5 interf conf=n
CCc1ccc(CN2CCN(C(=O)COc3ccc(Cl)cc3)CC2)cc1 | n | n
CCCCOC(=O)C1CN1C(C)(C)C(=O)OCC (centres undefined) | n | n
CCC1(Cc2ccccc2)C(=O)NC(=O)NC1=O | n | n
O=C1c2ccccc2C(=O)N1Cc1nc2ccccc2c(=O)n1-c1ccncc1 | n | n
Cc1cc(-c2ccc(C=C3C(=O)NC(=O)NC3=O)o2)ccc1[N+](=O)[O-] | 0.76 | n
O=C1NC(=S)NC(=O)C1CCCC=C(Cl)Cl | n | n | NS3h confirm=n;SSB FP counter=n;Cy5 SSB fluor CB=n;Cy5 interf conf=n
Cc1ccc(N2C(=O)/C(=C/c3ccc(-c4ccc(C(=O)O)cc4)o3)C(=O)NC2=S)cc1 | n | 50 | NS3h confirm=n;SSB FP counter=62;Cy5 SSB fluor CB=n;Cy5 interf conf=n
Cc1cc(OCC(N)=O)c2c3c(c(=O)oc2c1)CCC3 | n | n
CCCCn1c(=O)c(C(=O)Nc2ncccc2O)c(O)c2ccccc21 | n | n
COc1ccc(-c2ccc(C=C3C(=O)NC(=O)NC3=O)o2)c([N+](=O)[O-])c1 | 0.437 | n
CCC1(c2ccccc2)C(=O)NC(=O)N(C(=O)c2cccc(F)c2)C1=O (centres undefined) | n | n
COc1ccc(C(c2c(O)c3ccccc3oc2=O)c2c(O)c3ccccc3oc2=O)cc1Cn1nc(C)c([N+](=O)[O-])c1C | n | n
